Most compounds without a hit are left out; they make up all but 27% or so of the library.
CYP2C19 inh = blockers of cytochrome P450 2C19 activity – biochemical, luminescence, ADME assay, primary screen; AID 778, 2007; hit rate 21% among 96,000; inhibition, % at 5 µM; CYP2C19 Supersomes, luciferin-H EGE luminescence, 30 min;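 active = CYP2C19 inhibition above a set limit at 5 µM in the primary screen, cut at about 50% in these data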;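 note: plate controls were negative control wells for no effect and 2.5 mM tranylcypromine positive control for full effect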
CYP2C19 activ = human CYP2C19 activators, primary screen, biochemical, luminescence; Cytochrome P450 2C19 (Homo sapiens), P33261; recombinant CYP2C19, luciferin-H EGE luminescence; active compounds read high; 0 = fully inhibited enzyme, 1 = untreated enzyme; activation factor at 5 µM; 96,000 tested, under 10 active;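 active = activation factor of at least 2 at 5 µM in the primary screen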;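 note: 0 = wells with 2.5 mM tranylcypromine and 1 = vehicle-only wells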
EphB4 antag = EphB4-ephrin-B2 interaction antagonists, primary screen, biochemical, TNYL-RAW peptide probe, fluorescence polarization; Ephrin type-B receptor 4 (Homo sapiens), P54760; EphB4 LBD / TNYL-RAW-Alexa532 peptide; inhibition, % at 7 µM; hit rate 0.15% among 97,000; AID 720, 2007;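 active = inhibition above the screen-wide mean inhibition plus 3 SD, cut at about 15% in these data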;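 note: 0% = DMSO wells and 100% = excess unlabeled TNYL-RAW peptide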
CYP2C9 inh = blockers of cytochrome P450 2C9 activity – biochemical, luminescence, ADME assay, primary screen. P11712. CYP2C9 Supersomes, luciferin-H conversion. inhibition, % at 5 µM. hit rate 20% among 96,000. AID 777, 2007;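 active = blocking of liver enzyme CYP2C9 beyond about 50% at 5 µM, limit read from the data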
Target sequence (P11712 whole entry, looked up): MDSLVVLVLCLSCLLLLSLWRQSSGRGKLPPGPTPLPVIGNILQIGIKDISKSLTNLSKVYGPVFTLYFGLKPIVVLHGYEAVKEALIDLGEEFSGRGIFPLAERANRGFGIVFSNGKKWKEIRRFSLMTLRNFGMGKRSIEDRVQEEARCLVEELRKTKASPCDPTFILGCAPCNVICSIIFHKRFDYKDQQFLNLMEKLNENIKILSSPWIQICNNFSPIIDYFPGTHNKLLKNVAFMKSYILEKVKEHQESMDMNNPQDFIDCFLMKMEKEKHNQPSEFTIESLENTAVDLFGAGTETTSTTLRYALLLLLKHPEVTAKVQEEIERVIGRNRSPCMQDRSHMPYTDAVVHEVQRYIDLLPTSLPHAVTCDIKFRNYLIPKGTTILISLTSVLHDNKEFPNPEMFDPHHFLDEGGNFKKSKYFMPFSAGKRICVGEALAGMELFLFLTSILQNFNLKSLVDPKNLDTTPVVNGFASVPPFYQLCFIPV
CYP2C9 act = human CYP2C9 activators, primary screen, biochemical, luminescence. Cytochrome P450 2C9 (Homo sapiens), P11712. recombinant CYP2C9, luciferin-H conversion; active compounds read high; factor 1 = untreated enzyme, 0 = blocked. activation factor at 5 µM. hit rate 1.4% among 96,000. AID 1024, 2008;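 active = activation factor of 2 or more for CYP2C9 at a 5 µM dose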;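 note: 0 = sulfaphenazole-blocked wells and 1 = vehicle-only wells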
Active calls of the source: *; . = not tested or not shown.

SMILES	CYP2C19 inh	CYP2C19 activ	EphB4 antag	CYP2C9 inh	CYP2C9 act
COCCCN=C(c1ccco1)n1c(=S)nc(-c2ccco2)n(CCCOC)c1=S	36	0.6	0	61*	0.4
Cc1cc(C)c2nc(-c3ccccn3)cc(C(=O)NCc3ccco3)c2c1	-2	1	-1	0	1
O=C(NCCN1CCN(c2ccccc2)CC1)C1CCN(S(=O)(=O)c2cccc3nonc23)CC1	52*	0.5	-5	-14	1.1
c1csc(-c2nn3c(Cn4nnc5ccccc54)nnc3s2)c1	5	0.9	11	-5	1.1
COc1ccc(OC)c(NC(=O)Cn2cccc2)c1	28	0.7	-1	30	0.7
Nc1cc(-c2ccccc2)nn1S(=O)(=O)c1ccc(Br)cc1	12	0.9	0	49	0.5
O=C(CSC1=NCCS1)N1CCc2ccccc21	49	0.5	-7	63*	0.4
CCOC(=O)c1nn(-c2cccc(OC)c2)c(-c2ccccc2)c1C(=O)c1ccccc1	47	0.5	5	49	0.5
O=S(=O)(CCc1ccccc1)N1CCOCC1	70*	0.3	.	-3	1
C/C(N)=C(/C#N)C(=O)CSc1nnc(COc2ccccc2Cl)o1	48	0.5	4	18	0.8
O=C(Cn1nnc(-c2ccccc2F)n1)Nc1cccc2ncccc12	63*	0.4	-2	29	0.7
CCC(Sc1ccc2nnc(-c3ccc(F)cc3)n2n1)C(=O)OC (stereo not drawn)	27	0.7	2	61*	0.4
O=C(CN1CCCCC1)Nc1ccc(F)c(Cl)c1	81*	0.2	.	8	0.9
CCCn1c(N)c(Sc2ccc(Cl)cc2)c(=O)n(CCC)c1=O	90*	0.1	0	58*	0.4
N#Cc1ccc(CSc2nnc(-c3cnccn3)o2)cc1	70*	0.3	6	27	0.7
CCOc1ccccc1NC(=O)CCS(=O)(=O)c1cccc2nonc12	67*	0.3	.	8	0.9
Cc1cc(=O)[nH]c(SCCCOc2ccccc2Cl)n1	45	0.5	-1	29	0.7
CN(C)CCCOC(=O)c1ccc(Cl)cc1Cl	7	0.9	1	-15	1.2
CCn1c(SCCOc2ccc(OC)cc2)nnc1C(CO)NC(=O)c1ccc(OC)cc1 (stereo not drawn)	64*	0.4	8	88*	0.1
CC1CC(C)(C)NCCNC(C)CC(C)(C)NCCN1 (stereo not drawn)	-11	1.1	0	-2	1
COc1cccc(CNC(=O)C2CCCN(c3nn4c(=O)cc(C)nc4s3)C2)c1 (stereo not drawn)	8	0.9	.	-4	1
Cc1ccc2c(c1)N(C(C)C(=O)NCCc1ccccc1)C(=O)CO2 (stereo not drawn)	97*	0	-9	34	0.7
CSc1ccccc1NC(=O)c1cc(C(C)C)on1	-2	1	2	-44	1.4
COc1ccc(C2CCCN2C(=O)Nc2ccc(Cl)cc2)cc1OC (stereo not drawn)	73*	0.3	-9	49	0.5
COc1ccc(NC(=O)C2CCCN2S(=O)(=O)c2ccc3c(c2)CCC(=O)N3)c(OC)c1 (stereo not drawn)	47	0.5	-1	22	0.8
SMILES	CYP2C19 inh	CYP2C19 activ	EphB4 antag	CYP2C9 inh	CYP2C9 act
COn1cnnc1-c1ccccc1	25	0.7	-8	5	0.9
CCC(=O)Nc1ccccc1C(=O)OCC(=O)c1ccccc1	73*	0.3	-2	91*	0.1
Nc1nonc1C(=O)NC(c1ccccc1)c1ccccc1	90*	0.1	3	78*	0.2
C=CCNC(=O)C1CC(=O)N(c2ccc(C)cc2)C1 (stereo not drawn)	33	0.7	-1	-2	1
Cn1c(Sc2ccc(Cl)cc2)c(C=O)c2ccccc21	4	1	8	96*	0
O=c1c2ccccc2nc(SCc2cccc(F)c2)n1Cc1ccco1	2	1	-1	69*	0.3
O=C(NCCO)c1ccc2c(c1)S(=O)(=O)c1ccccc1C2=O	-10	1.1	-2	-8	1.1
Cc1oc(C)c(C(=O)O)c1COc1ccc(C(=O)O)cc1	-10	1.1	-3	-18	1.2
O=C(CN1CCN(Cc2ccccc2)CC1)Nc1cccc(C(F)(F)F)c1	55*	0.4	-3	51*	0.5
CN(C)S(=O)(=O)c1cccc(N=c2scc(-c3ccc4c(c3)NC(=O)CO4)n2CC2CCCO2)c1 (stereo not drawn)	46	0.5	5	50*	0.5
O=C(O)CCNS(=O)(=O)c1ccc(Oc2ccccc2Cl)cc1	2	1	5	17	0.8
CCCN(CCC)CCNC(=O)C1CCN(Cc2nc(-c3ccc(Cl)cc3)oc2C)CC1	-12	1.1	2	-3	1
Cc1nc2ccccc2c2c1C(=O)N(C)C2=O	-8	1.1	0	4	1
Cc1ccc(S(=O)(=O)N/N=C\c2ccc([N+](=O)[O-])o2)cc1	14	0.9	10	79*	0.2
Cc1cc(C)c(C#N)c(SCC(=O)OC2CCCCC2)n1	66*	0.3	.	60*	0.4
O=C(NCc1ccccc1)c1ccc2c(c1)OCCO2	85*	0.2	.	31	0.7
COc1ccc(S(=O)(=O)Nc2ccc(O)c3ccccc23)cc1	97*	0	2	67*	0.3
CCOc1cc(-c2noc(N)c2C#N)cc(OCC)c1OCC	42	0.6	3	53*	0.5
CCN(CC)c1cc2nc(C)n(Cc3ccccc3)c(=O)c2cc1NC(=O)C1CC1	.	.	5	.	.
COc1ccc(-c2nn(-c3ccccc3)cc2C(=O)n2nnc3ccccc32)cc1	8	0.9	-3	-22	1.2
O=C(Nc1cc(C(F)(F)F)ccc1N1CCOCC1)c1cccnc1	35	0.7	-8	7	0.9
Cc1ccccc1OCC(O)Cn1c(NCCN(C)C)nc2c1c(=O)n(C)c(=O)n2C (stereo not drawn)	-1	1	8	0	1
CCOc1ccccc1OCCOc1cccc(C(F)(F)F)c1	20	0.8	-2	-35	1.4

High-throughput results as filed in PubChem.
